PubChem BioAssay (NCI)
Values joined by “and” are separate entries in the source; they are usually repeats but may differ in a detail not shown here. Equal values may be shown once. The panel holds about 83,000 compounds, 20% with a hit somewhere; the sample as a whole holds those more often.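 Cell lines were cultured in 96-well plates, exposed to a single compound concentration, and assessed for percent growth 48 hours later.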 Active and inactive are the calls of the source. Rule for the calls: active = growth percent below 10; inactive = the rest.

Tests used:
Test in all cases: NCI-60 one-dose screen, 48 h (100 = growth as untreated, 0 = no growth, -100 = all killed)
Settings in all cases: 10 µM unless noted
[1] = tested on: HCT-15 colon
[2] = tested on: SNB-75 CNS
[3] = tested on: SNB-19 CNS
[4] = tested on: U251 CNS
[5] = tested on: PC-3 prostate
[6] = tested on: SK-MEL-5 melanoma
[7] = tested on: UACC-62 melanoma
[8] = tested on: LOX IMVI melanoma
[9] = tested on: SK-MEL-28 melanoma

Measured: growth

CCN1CCN(CCNc2nccc(-c3c(-c4cccc(O)c4)nc4sccn34)n2)S1(=O)=O
active: [7] 0.351% and 0.223%
inactive: [1] 67.7% and 59% | [2] 62.6% and 50.2% | [3] 104% and 117% | [4] 90.4% and 93.2% | [5] 63.9% and 77.9% | [6] 51% and 32.4% | [8] 37.7% and 30.9% | [9] 23.7% and 20.5%

C=CCn1c2c(c3ccccc3c1=O)C(=O)c1ccccc1-2
inactive: [7] 66.9% [100 µM] and 11.1% [100 µM]

O=C(Nc1ccc(Br)cc1)c1cc(Br)ccc1O
-10.1% (active) and 49.2% (inactive): [2]
active: [5] 5.68% and 3.31% | [6] -65.5% and -83.1% | [7] 3.77% and -27.9% | [8] 2.39% and 8.77%
inactive: [1] 15.2% and 15.6% | [3] 22.1% and 23.1% | [4] 15.4% and 10.2% | [9] 27% and 16.4%

Oc1ccccc1C=NCC1CCC(CN=Cc2ccccc2O)CC1 (configuration not stated)
inactive: [2] 101% | [3] 94.6% | [4] 78.4% | [5] 77.8% | [6] 92.8% | [8] 80.2% | [9] 128%
active: [1] 7.98%

O=C(CN1CCOCC1)N1CCOCC1
inactive: [1] 111% and 98% | [2] 106% and 104% | [3] 103% and 105% | [4] 107% | [5] 90.8% | [6] 107% and 105% | [8] 99.6% and 100% | [9] 123% and 107%

COc1cc2c3cc1Oc1c(OC)c(OC)cc4c1C(Cc1ccc(O)c(c1)-c1cc(ccc1OC)CC3N(C)CC2)N(C)CC4 (configuration not stated)
active: [7] -88% [100 µM] and -95.6% [100 µM]

COC(=O)C(C(=O)C(=O)Nc1c(C)cccc1C(C)(C)C)c1nc2ccc(Cl)cc2[nH]c1=O (configuration not stated)
inactive: [7] 68% [100 µM] and 84.1% [100 µM]

Nc1ccc(N=Nc2ccc(S(=O)(=O)O)cc2)cc1S(=O)(=O)O
inactive: [1] 102% and 96.7% | [2] 106% and 81.6% | [3] 96.5% | [4] 99.6% and 95.5% | [5] 92.2% and 74% | [6] 111% and 103% | [8] 93.7% and 92.1% | [9] 109% and 104%

CC(=N\N=C\c1ccccn1)/C(C)=N/N=C/c1ccccn1
inactive: [7] 86% [100 µM] and 54.1% [100 µM]

COc1cc2c(cc1C1COc3cc4occc4cc3C1=O)OCO2 (configuration not stated)
inactive: [7] 62.1% [100 µM] and 73.4% [100 µM]

Oc1ccccc1/C=N\NC(=S)N/N=C/c1ccccc1O
35.7% (inactive) and -37% (active): [6]
20.4% (inactive) and -5.16% (active): [7]
inactive: [1] 19.1% and 22.4% | [2] 77% and 90.1% | [3] 51.1% and 44.6% | [4] 41% and 24.2% | [5] 35% | [8] 28.4% and 25.3% | [9] 53.6% and 58.8%

C=C1C(=O)O[C@H]2[C@H]1CC/C(COC(=O)NC1CCC(O)CC1)=C\CC[C@@]1(C)O[C@@H]21 (some centres not stated)
inactive: [1] 92.2% and 85.3% | [2] 71% and 71.7% | [3] 100% and 99.5% | [4] 91.8% and 88.3% | [5] 95.5% and 90.6% | [8] 90.3% and 86.9%

O=C(CCc1ccc(O)c(O)c1)c1ccc(O)c(O)c1O
active: [7] -41% [100 µM] and -97.2% [100 µM]

O=[N+]([O-])c1ccc(Oc2ccccc2)cc1
inactive: [1] 123% and 104% | [3] 97% and 114% | [4] 102% and 105% | [5] 81.9% and 88.4% | [6] 109% and 108% | [7] 107% and 106% | [8] 95.3% and 99.3% | [9] 108%

COc1cc(C(=O)N/N=C/c2ccc(N(C)C)cc2)cc(OC)c1OC
inactive: [1] 20% | [2] 38.4% | [3] 53.3% | [5] 25.4% | [7] 43.1% | [8] 20.5% | [9] 53.8%
active: [4] 3.96% | [6] 7.49%

Nc1ccc2[nH]c(-c3ccccc3)cc(=O)c2c1
inactive: [1] 73.7% | [2] 82.4% | [3] 88.7% | [4] 72.9% | [5] 74.1% | [6] 58.2% | [7] 77.6% | [9] 86.5%

CC[N+](CC)(CC(=O)Nc1c(C)cccc1C)Cc1ccccc1
inactive: [1] 88.6% and 104% | [2] 84.9% and 101% | [3] 95.4% and 96.8% | [4] 75.6% and 97.9% | [5] 84.3% and 97.2% | [6] 85.7% and 98.7% | [7] 81.6% and 93.2% | [8] 79% and 98.3% | [9] 99.7% and 103%
